For 8 compounds, composite z-score and z-score results are on record in PubChem BioAssay.

Assay [1] in a line: small molecules captured by biotinylated probe aFSTL3 – biochemical, small-molecule microarray, fluorescence 635/667, stem cell growth factor project, primary screen (AID 1064).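 Further: measures binding of the biotinylated anti-FSTL3 antibody to printed compounds.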 The note with it: higher = more signal.
Assay [2] in a line: binders from COS7 lysate, DM2A8 probe, primary screen, torsin A project, cell lysate, small-molecule microarray, fluorescence 635/667 (AID 1065). The note with it: higher = more signal, COS7 lysate expressing mutant human TOR1A.
The nature of assay [3]: small molecules captured by biotinylated probe aFGF2 – biochemical, small-molecule microarray, fluorescence 635/667, stem cell growth factor project, primary screen (AID 1067).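 Further: measures binding of biotinylated aFGF2 protein to printed compounds on slides; z-score merges feature fluorescence and signal-to-noise across triplicate slides.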 The note with it: higher = more signal.
A short description of assay [4]: small molecules captured by biotinylated probe aFGF10 – biochemical, small-molecule microarray, fluorescence 635/667, stem cell growth factor project, primary screen (AID 1071).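 Further: score merges 667 nm spot intensity and signal to noise from triplicate slides.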 The note with it: higher = more signal.
Assay [5] deals with Neurogenic locus notch homolog protein 2 (Homo sapiens) (UniProt Q04721). The assay is described as follows: small molecules binding Notch2 protein – biochemical, small-molecule microarray, 635 nm fluorescence, stem cell growth factors, primary screen (AID 1073). The note with it: higher = more signal.
Neurogenic locus notch homolog protein 2 (Homo sapiens), sequence (Q04721 whole entry, looked up, canonical isoform): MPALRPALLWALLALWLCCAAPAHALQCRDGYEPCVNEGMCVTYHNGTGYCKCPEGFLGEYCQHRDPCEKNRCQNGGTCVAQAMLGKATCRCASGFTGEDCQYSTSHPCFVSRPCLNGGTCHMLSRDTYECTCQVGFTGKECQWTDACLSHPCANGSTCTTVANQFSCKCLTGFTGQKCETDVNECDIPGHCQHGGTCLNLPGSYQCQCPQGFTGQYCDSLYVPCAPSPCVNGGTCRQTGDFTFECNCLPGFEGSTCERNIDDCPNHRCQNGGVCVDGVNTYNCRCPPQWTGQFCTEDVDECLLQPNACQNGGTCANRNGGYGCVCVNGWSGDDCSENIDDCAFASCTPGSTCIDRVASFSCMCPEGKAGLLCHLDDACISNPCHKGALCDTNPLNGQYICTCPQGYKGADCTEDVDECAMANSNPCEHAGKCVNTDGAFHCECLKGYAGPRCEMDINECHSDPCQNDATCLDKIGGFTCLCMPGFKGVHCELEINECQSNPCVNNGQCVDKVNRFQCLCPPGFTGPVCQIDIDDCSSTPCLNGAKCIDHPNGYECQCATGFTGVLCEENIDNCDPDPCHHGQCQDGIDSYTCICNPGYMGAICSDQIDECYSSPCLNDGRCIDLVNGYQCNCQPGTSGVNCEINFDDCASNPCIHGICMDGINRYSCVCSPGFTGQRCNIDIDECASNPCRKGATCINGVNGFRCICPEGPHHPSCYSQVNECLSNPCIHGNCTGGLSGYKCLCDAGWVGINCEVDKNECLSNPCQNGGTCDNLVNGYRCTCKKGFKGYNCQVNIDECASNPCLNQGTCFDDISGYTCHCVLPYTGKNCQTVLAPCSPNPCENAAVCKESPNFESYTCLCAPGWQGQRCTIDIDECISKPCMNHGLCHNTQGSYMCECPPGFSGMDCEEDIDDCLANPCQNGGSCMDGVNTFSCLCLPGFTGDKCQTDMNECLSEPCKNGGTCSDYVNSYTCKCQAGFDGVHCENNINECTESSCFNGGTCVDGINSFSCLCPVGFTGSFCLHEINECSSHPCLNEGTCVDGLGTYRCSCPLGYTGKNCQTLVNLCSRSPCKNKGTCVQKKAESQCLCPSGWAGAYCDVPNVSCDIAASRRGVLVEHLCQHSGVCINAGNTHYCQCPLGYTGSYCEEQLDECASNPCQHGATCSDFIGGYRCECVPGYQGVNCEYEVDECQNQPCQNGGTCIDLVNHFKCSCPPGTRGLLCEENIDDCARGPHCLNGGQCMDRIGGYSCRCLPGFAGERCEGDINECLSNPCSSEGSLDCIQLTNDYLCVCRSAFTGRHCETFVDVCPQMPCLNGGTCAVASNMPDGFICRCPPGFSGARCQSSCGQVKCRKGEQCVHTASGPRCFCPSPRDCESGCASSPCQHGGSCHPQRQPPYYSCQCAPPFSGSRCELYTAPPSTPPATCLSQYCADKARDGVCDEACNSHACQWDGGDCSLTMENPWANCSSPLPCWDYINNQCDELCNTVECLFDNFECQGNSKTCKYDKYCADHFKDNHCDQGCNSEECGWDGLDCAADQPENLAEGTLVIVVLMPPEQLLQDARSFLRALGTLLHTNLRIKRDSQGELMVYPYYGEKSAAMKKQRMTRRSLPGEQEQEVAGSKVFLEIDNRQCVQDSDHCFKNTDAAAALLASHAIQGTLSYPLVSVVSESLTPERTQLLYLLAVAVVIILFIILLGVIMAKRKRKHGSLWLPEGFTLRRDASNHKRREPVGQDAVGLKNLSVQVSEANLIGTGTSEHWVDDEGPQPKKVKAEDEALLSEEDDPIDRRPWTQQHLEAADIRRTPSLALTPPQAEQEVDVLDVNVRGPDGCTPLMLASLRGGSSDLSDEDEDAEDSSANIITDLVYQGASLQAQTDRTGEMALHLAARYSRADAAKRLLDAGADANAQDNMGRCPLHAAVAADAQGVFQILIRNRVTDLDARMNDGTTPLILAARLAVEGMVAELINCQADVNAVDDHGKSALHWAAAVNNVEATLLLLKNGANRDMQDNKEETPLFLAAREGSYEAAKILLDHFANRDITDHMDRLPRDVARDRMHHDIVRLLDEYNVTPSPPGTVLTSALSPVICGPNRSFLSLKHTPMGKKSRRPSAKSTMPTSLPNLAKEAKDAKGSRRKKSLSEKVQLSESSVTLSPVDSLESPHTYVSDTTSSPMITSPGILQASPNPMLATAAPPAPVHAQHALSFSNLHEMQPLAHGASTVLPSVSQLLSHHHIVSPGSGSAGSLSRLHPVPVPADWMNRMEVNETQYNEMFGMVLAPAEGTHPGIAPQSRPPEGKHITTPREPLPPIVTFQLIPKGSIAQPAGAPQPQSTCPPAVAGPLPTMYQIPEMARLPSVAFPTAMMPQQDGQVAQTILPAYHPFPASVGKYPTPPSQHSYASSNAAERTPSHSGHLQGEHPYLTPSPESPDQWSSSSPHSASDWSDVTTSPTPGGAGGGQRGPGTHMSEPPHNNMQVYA
For assay [6], the target named is Pro-neuregulin-1, membrane-bound isoform (Homo sapiens) (UniProt Q02297). Description: small molecules binding neuregulin-1 protein – biochemical, small-molecule microarray, fluorescence 635/667, psychiatric disease protein project, primary screen (AID 1075).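 Further: score combines 667 nm spot fluorescence with signal to noise.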 The note with it: NRG1 binding, 635 nm fluorescence, higher = more signal.
Pro-neuregulin-1, membrane-bound isoform (Homo sapiens), sequence (Q02297 whole entry, looked up, the tested form may be a part, canonical isoform): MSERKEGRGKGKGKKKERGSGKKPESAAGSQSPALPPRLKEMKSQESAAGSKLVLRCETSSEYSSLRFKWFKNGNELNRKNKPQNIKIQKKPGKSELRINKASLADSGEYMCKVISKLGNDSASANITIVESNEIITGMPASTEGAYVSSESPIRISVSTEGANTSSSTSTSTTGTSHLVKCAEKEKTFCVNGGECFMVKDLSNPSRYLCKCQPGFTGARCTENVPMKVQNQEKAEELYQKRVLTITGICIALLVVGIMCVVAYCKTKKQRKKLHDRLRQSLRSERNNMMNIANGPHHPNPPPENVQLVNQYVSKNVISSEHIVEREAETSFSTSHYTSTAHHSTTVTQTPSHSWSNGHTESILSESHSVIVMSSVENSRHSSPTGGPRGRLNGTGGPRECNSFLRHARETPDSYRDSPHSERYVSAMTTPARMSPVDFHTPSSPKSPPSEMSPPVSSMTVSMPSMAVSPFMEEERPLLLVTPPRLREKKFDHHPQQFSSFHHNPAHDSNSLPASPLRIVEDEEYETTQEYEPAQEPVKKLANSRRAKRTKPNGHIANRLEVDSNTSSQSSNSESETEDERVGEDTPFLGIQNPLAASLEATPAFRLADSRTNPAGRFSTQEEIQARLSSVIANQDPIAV
Assay [7] has as its system Neuregulin-1 EGF-like domain. The assay is described as follows: small molecules binding NRG1 EGF domain – biochemical, small-molecule microarray, 635 nm fluorescence, primary screen (AID 1081).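 Further: binding of the protein to compounds printed on small-molecule microarray slides.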 The note with it: higher = more signal.
Assay [8] can be described thus: FRG1 expression reporter modulators in myotubes – cell-based, C2C12 myotubes, firefly/Renilla luciferase, luminescence, FRG1 inhibition for FSHD, primary screen (AID 1084). Conditions: FRG1 promoter luciferase, higher = more signal, called active from +8 up or from −8 down.
Assay [9] in a line: small molecules captured by biotinylated probe aFST – biochemical, small-molecule microarray, fluorescence 635/667, stem cell growth factor project, primary screen (AID 1086).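 Further: score merges 667 nm fluorescence with signal-to-noise of each printed compound spot.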 The note with it: higher = more signal.
The nature of assay [10]: binders of probe aHhip on microarray, primary screen, stem cell growth factor project, biochemical, small-molecule microarray, fluorescence 635/667 (AID 1087).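 Further: score merges spot fluorescence at 667nm with spot signal to noise ratio.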 Conditions: higher = more signal.
Assay [11] has as its system PRMT1 (protein arginine N-methyltransferase 1). Description: small molecules binding arginine methyltransferase PRMT1 – biochemical, small-molecule microarray, 635 nm fluorescence, primary screen (AID 1088).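 Further: binding of Prmt1 protein to compounds spotted on small-molecule microarray slides.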 Conditions: higher = more signal.
Assay [12] can be described thus: growth effects on S. cerevisiae YJM789 – YJM789 clinical isolate, OD600, 24 h, basal, primary screen (AID 1089).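 Further: growth of clinical yeast isolate S. cerevisiae YJM 789 seeded 1000 cells per well; test concentration not given here.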 Conditions: higher = more signal, called active from +8 up or from −8 down.
Assay [13] is described as follows: S. pombe growth modifiers, basal conditions – strain 972, OD600, 24 h, no modulator, primary screen (AID 1090).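 Further: basal condition with compound alone and no growth modifier present; test concentration not given here.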 The note with it: S. pombe 972 growth, higher = more signal, called active from +8 up or from −8 down.
Assay [14] is described as follows: budding yeast growth modifiers under rapamycin – strain BY4716, OD600, 96 h, primary screen (AID 1091). Further: test concentration not given here. Conditions: S. cerevisiae BY4716 + rapamycin, higher = more signal, called active from +8 up or from −8 down.
For assay [15], the target named is Torsin-1A-interacting protein 2 (Homo sapiens) (UniProt Q8NFQ8). The assay is described as follows: small molecules binding lysate-expressed LULL1 – cell lysate, human LULL1 lysate, 635/667 nm fluorescence, primary screen (AID 1092).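 Further: probe is lysate of COS7 cells overexpressing human LULL1; score merges per-feature 667 nm fluorescence with signal-to-noise.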 Conditions: small-molecule microarray, hLULL1 lysate binding, 635 nm fluorescence; higher = more signal.
Torsin-1A-interacting protein 2 (Homo sapiens), sequence (Q8NFQ8 whole entry, looked up): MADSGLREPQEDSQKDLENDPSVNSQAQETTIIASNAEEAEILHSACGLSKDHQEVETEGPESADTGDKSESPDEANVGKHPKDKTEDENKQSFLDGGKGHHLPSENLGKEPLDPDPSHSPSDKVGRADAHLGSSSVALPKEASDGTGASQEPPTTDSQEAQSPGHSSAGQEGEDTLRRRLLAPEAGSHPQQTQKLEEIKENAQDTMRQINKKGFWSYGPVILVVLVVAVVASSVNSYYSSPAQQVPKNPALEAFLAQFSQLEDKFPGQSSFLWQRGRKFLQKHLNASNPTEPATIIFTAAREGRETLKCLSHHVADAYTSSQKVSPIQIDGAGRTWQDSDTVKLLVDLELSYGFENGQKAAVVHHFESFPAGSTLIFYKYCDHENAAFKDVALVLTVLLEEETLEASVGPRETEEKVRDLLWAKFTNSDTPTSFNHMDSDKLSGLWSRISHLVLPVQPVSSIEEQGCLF
The nature of assay [16]: optical density change of DRC41 E. coli – strain DRC41, OD650, 24 h, E. coli filamentation project, primary screen (AID 1093).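 Further: MC1000 strain lacking acrAB efflux and sulA so SOS filamentation is blocked; test concentration not given here.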 The note with it: E. coli DRC41 growth, higher = more signal, called active from +8 up or from −8 down.
A short description of assay [17]: probe aLefty2 binding to arrayed compounds – biochemical, biotinylated probe, 635/667 nm fluorescence, primary screen (AID 1094).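 Further: score merges spot fluorescence near 667 nm with spot signal-to-noise ratio.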 The note with it: small-molecule microarray, higher = more signal.
Assay [18] concerns Noggin (protein binding on small-molecule microarray). Description: small molecules binding Noggin protein – biochemical, 635/667 nm fluorescence, primary screen (AID 1095).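 Further: score merges 667 nm feature fluorescence with signal to noise over triplicate slides.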 Conditions: 635 nm fluorescence, higher = more signal.
The target in assay [19] is Neurogenic locus notch homolog protein 3 (Homo sapiens) (UniProt Q9UM47). The assay is described as follows: small molecules binding NOTCH3 protein – biochemical, 635/667 nm fluorescence, primary screen (AID 1096). The note with it: small-molecule microarray, 635 nm fluorescence, higher = more signal.
Assay [20] is described as follows: probe aEGFR binding to arrayed compounds – biochemical, biotinylated probe, 635/667 nm fluorescence, primary screen (AID 1097).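 Further: probe is a biotinylated anti-EGFR antibody binding compounds printed on slides; score combines fluorescence near 667 nm and signal to noise of each spot.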 The note with it: small-molecule microarray, higher = more signal.

Values joined by “and” are separate entries in the source; they are usually repeats but may differ in a detail not shown here. Equal values may be shown once. Active and inactive are the calls of the source.

Turning to `C=C[C@@H](OC)[C@H](O)c1ccc(OC)c(O)c1`, the composite z-score was -0.407 and 0.724 in assay [1]; 0.415 and -0.675 in assay [2]; 0.177 and -0.175 in assay [3]; 0.0573 and -1.49 in assay [4]; 0.113 and -0.602 in assay [5]; -0.44 and -0.559 in assay [6]. The composite z-score in assay [7] is 0.225 and -0.758; in [9] it was -0.209 and -0.844; in assay [10], -0.0994 and -0.296; in assay [11], 0.852 and -0.645; in [15] it was -0.1 and -0.81; in [17] it was -0.17 and -0.109. Further, the composite z-score in [18] is 0.941 and 0.0939; in assay [19], -0.233 and -1.14; in [20], -0.277 and -0.33. For the same compound, the z-score in assay [8] was 0.0163 (inactive) and -0.152 (inactive); in assay [12] it was -0.722 (inactive) and -0.94 (inactive); in assay [13], -0.322 (inactive) and -0.469 (inactive); in assay [14], -0.116 (inactive) and -0.423 (inactive); in assay [16] it was 0.77 (inactive) and 1.76 (inactive).
Consider `CC(C)OC(=O)C=C1C[C@@H](c2cccc(C(F)(F)F)c2)O[C@@H](c2cccc(C(F)(F)F)c2)O1`, for which the composite z-score in assay [1] is 0.0946 and 0.128; in assay [2], 0.297 and 1.36; in assay [3], 0.0043 and -0.13; in assay [4] it was 0.884 and -0.153; in assay [5], -0.27 and -0.628; in assay [6] it was 1.13 and 0.36. The composite z-score is 1.01 and 1.08 in [7]; -0.0032 and -0.598 in [9]; -0.236 and -0.253 in assay [10]; 0.97 and 1.25 in assay [11]; 2.98 and 2.18 in assay [15]; -0.143 and -0.177 in [17]. Moreover, the composite z-score in assay [18] is -0.696 and -1.07; in assay [19], -0.534 and -0.875; in assay [20], -0.254 and -0.243. Moreover, the z-score is -0.0881 (inactive) and -0.227 (inactive) in assay [8]; 0.104 (inactive) and -0.425 (inactive) in assay [12]; 0.63 (inactive) and 0.404 (inactive) in assay [13]; 0.938 (inactive) and 1.23 (inactive) in assay [14]; -0.889 (inactive) and -1.05 (inactive) in assay [16].
For `Cc1cc2c(nc1C)CCCN2CC(C)ON=C[C@@H](C)[C@H](OCc1ccccc1)C(C)C` (stereo not given in full), the composite z-score in [1] was -0.461; in [2] it was 0.478; in assay [3], -0.0724; in assay [4] it was -0.0706; in assay [5] it was -0.461; in assay [6], -0.869. Moreover, the composite z-score in assay [7] was -0.868; in assay [9], 0.374; in assay [10], 0.102; in [11], -1.37; in [15], -0.817; in [17], -0.134. For the same compound, the composite z-score was 0.41 in [18], 0.298 in assay [19] and -0.068 in [20]. For the same compound, the z-score in assay [8] was -0.201 (inactive); in assay [12] it was 0.481 (inactive); in assay [13], 0.514 (inactive); in assay [14], 1.24 (inactive); in [16], 0.448 (inactive).
In the case of `COc1ccc(O[C@H]2C=C[C@@H](c3ccccc3)O[C@@H]2COC(=O)CCC(C)=NO[C@H](C)c2cn([C@H](CO)Cc3ccccc3)nn2)cc1`, the composite z-score in assay [1] is -0.647 and -0.694; in [2], 0.535 and 0.365; in [3], -0.0682 and -0.171; in assay [4], 0.241 and 0.038; in [5], 0.203 and 0.35; in assay [6], 0.338 and 0.692. The composite z-score in [7] was -0.0177 and 0.384; in [9], 0.0869 and -0.364; in assay [10], -0.0196 and 0.201; in [11] it was 0.88 and 0.299; in [15], 0.026 and 0.303; in [17], -0.353 and -0.312. Moreover, the composite z-score in assay [18] was 0.393 and 0.795; in assay [19], 0.155 and 0.167; in assay [20], 0.257 and -0.336. Further, the z-score in [8] is 1.61 (inactive) and 1.46 (inactive); in [12], 0.479 (inactive) and 0.555 (inactive); in assay [13] it was 0.52 (inactive) and 0.0557 (inactive); in [14] it was 0.616 (inactive) and 1.32 (inactive); in [16], 0.204 (inactive) and 0.524 (inactive).
With `C=C[C@@H](C)[C@H](O)c1ccc(O)c2ccccc12`, the composite z-score is -0.0835 and 0.0226 in assay [1]; 0.0628 and -0.136 in assay [2]; -0.182 and -0.24 in assay [3]; -0.455 and -0.788 in assay [4]; -0.889 and -2.07 in [5]; -0.0351 and -0.653 in [6]. The composite z-score in assay [7] was -0.728 and -0.279; in [9] it was -0.938 and -1.14; in [10] it was 0.0373 and -0.261; in [11], 0.849 and -0.813; in assay [15], 1.26 and 0.149; in assay [17], -0.254 and -0.233. Moreover, the composite z-score in [18] is 0.753 and -0.896; in assay [19] it was -0.0801 and -1.72; in [20] it was -0.244 and -0.399. The z-score is -0.431 (inactive) and 0.2 (inactive) in [8]; -0.647 (inactive) and -0.84 (inactive) in assay [12]; -7.96 (inactive) and -7.6 (inactive) in assay [13]; 3.63 (inactive) and 2.2 (inactive) in assay [14]; 1.32 (inactive) and 0.1 (inactive) in [16].
As to `C[C@@H]1CC[C@@H](C(=O)O)N[C@H]1c1ccc(-c2ccco2)cc1`, the composite z-score in assay [1] is -0.462; in [2], 0.712; in assay [3], -0.0502; in [4], 0.422; in assay [5], 0.571; in [6], 0.486. In addition, the composite z-score in assay [7] is 0.811; in assay [9], 0.583; in assay [10] it was -0.0173; in [11], 1.06; in assay [15], 0.534; in [17], 0.0331. The composite z-score in assay [18] was 1.26; in [19], 0.945; in assay [20] it was -0.115. The z-score in assay [8] was 0.0786 (inactive); in assay [12], 0.804 (inactive); in assay [13], -0.383 (inactive); in assay [14], -0.476 (inactive); in assay [16] it was -0.0778 (inactive).
As for `COC(=O)[C@@]1(Cc2ccccc2)[C@H]2c3cc(C(=O)N(C)C)n(Cc4ccc(C)c(F)c4F)c3C[C@H]2CN1C(=O)c1ccccc1`, the composite z-score in [1] was 1 and 0.986; in assay [2], -0.481 and 0.787; in [3], 0.162 and 0.639; in assay [4], 0.384 and 0.451; in assay [5] it was 1.5 and 1.71; in assay [6], 1.39 and 1.48. The composite z-score is 1.39 and 1.12 in assay [7]; 0.705 and 2.39 in assay [9]; 0.176 and 0.567 in [10]; -0.325 and 1.23 in [11]; 3.44 and 3.67 in [15]; 0.378 and 0.513 in assay [17]. In addition, the composite z-score is -0.566 and 0.645 in assay [18]; 0.636 and 1.06 in assay [19]; 0.168 and 0.646 in assay [20]. Besides, the z-score is 3.35 (inactive) and -0.497 (inactive) in [8]; -0.542 (inactive) and -0.0959 (inactive) in assay [12]; -0.991 (inactive) and 1.01 (inactive) in [13]; -0.447 (inactive) and 1.48 (inactive) in assay [14]; -0.359 (inactive) and -0.543 (inactive) in assay [16].
For the compound `CC(C)=NOC[C@@H](O)COCc1ccco1`, the composite z-score in assay [1] was -0.0008; in assay [2] it was 2.26; in [3], -0.0924; in assay [4], 0.0026; in assay [5], -1.37; in [6], 0.126. Further, the composite z-score in assay [7] was -0.603; in assay [9] it was -0.549; in assay [10], -0.0645; in assay [11], -0.697; in assay [15], -0.151; in assay [17], -0.122. For the same compound, the composite z-score in assay [18] is 0.301; in assay [19], -1.45; in [20], -0.147. For the same compound, the z-score in assay [8] is 0.929 (inactive); in [12] it was 0.848 (inactive); in assay [13] it was 0.174 (inactive); in assay [14], 0.746 (inactive); in assay [16], 0.358 (inactive).
